Here are results for five compounds from ChEMBL document CHEMBL3988442, “University of Dundee, Small-Polar-MMV Screening Library” (2021).

Holding throughout (parameters): scale not given: direction of the effect not stated beside the values
Test [1] deals with Protein translocase subunit SecA (Escherichia coli (strain K12)) (UniProt P10408). In words: Assay to Identify E. coli SecA ATPase Inhibitors. The class given is functional. Particulars: 30 µM.
Test [2] has as its target T1, Ubiquitin-activating enzyme e1, putative (Leishmania donovani (strain BPK282A1)) (UniProt E9BSI1).
T1 sequence (whole entry): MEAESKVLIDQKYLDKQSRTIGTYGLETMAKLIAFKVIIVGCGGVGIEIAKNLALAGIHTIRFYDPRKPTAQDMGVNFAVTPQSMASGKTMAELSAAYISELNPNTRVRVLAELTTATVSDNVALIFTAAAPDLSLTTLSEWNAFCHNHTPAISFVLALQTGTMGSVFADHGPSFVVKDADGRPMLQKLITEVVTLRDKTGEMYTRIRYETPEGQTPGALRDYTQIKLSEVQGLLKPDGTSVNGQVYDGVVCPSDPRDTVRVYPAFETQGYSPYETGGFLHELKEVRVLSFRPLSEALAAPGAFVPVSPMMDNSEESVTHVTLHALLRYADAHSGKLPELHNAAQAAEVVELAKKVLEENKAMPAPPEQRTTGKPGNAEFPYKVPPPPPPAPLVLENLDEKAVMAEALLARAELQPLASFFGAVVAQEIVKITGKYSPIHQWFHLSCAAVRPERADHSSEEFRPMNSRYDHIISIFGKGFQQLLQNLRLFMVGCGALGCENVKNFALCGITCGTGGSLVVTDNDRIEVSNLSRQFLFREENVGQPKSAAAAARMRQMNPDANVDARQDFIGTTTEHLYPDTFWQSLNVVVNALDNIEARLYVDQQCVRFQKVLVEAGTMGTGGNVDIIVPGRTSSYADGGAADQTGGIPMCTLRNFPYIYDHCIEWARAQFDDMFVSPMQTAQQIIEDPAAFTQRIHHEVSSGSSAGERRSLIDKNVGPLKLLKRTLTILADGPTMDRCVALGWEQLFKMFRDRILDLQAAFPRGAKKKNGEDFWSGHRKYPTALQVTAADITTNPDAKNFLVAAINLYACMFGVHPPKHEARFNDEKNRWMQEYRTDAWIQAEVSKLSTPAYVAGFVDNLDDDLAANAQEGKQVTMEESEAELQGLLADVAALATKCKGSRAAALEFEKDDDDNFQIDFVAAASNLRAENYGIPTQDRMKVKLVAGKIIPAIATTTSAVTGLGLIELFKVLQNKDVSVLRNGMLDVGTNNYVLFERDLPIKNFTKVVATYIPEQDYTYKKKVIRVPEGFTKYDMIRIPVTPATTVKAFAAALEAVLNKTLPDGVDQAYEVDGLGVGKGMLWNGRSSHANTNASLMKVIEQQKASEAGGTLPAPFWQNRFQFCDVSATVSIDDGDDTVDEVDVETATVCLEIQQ
Briefly: Leishmania donovani Ubiquitin Activating Enzyme (LdE1). The class given is functional. The following applies: 30 µM.

Test [3] concerns the target T2, Aspartate--tRNA(Asp/Asn) ligase (Mycobacterium tuberculosis (strain ATCC 25618 / H37Rv)) (UniProt P9WFW3). Also: in the data most compounds retested in dose-response had high values.
T2 sequence (whole entry): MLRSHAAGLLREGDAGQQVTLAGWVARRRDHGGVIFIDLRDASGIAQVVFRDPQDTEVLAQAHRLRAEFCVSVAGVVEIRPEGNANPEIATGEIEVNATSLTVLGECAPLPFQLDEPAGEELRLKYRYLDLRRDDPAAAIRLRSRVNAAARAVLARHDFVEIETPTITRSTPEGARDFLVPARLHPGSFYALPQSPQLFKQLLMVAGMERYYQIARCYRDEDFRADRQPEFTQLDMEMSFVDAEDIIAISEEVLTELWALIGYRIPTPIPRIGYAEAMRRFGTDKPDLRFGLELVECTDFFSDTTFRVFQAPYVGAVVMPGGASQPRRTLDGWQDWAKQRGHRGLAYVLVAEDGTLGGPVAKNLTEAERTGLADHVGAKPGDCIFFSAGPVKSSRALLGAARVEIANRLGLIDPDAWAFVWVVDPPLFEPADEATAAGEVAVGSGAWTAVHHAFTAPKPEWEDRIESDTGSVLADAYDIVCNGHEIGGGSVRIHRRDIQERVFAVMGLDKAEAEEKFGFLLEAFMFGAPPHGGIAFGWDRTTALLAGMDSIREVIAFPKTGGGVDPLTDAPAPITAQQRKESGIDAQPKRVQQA
In words: Assay for Asp RNA synthetase-1 from Mycobacterium tuberculosis. It is filed as functional. The following applies: 30 µM.

Test [4] addresses AMP-activated protein kinase, AMPK (Homo sapiens) (UniProt P54646+O43741+P54619+Q9UGJ0+Q9Y478+Q13131+Q9UGI9). Briefly: AMP-dependent Kinase enzyme assay. An in vitro enzyme assay that detects ADP turnover that is directly proportional to AMPK activity. This uses naive AMPK that is activated during the assay with MK-8722. The class given is functional. Particulars: 30 µM.
Test [5] has as its target Sialic acid-binding Ig-like lectin 9 (Homo sapiens) (UniProt Q9Y336). In words: Hs-Siglec9 ALPHAscreen SOP 20170721. Particulars: 10 µM. On the technique in general: Alpha assays give light when donor and acceptor beads are brought close together.
Another test relates to Trypanosoma cruzi. In words: Trypanosoma cruzi phosphomannomutase and mannose-1-phosphate guanylyltransferase assay. The following applies: 10 µM. It is filed as functional.
In test [6] the target is T3, Arginase-2, mitochondrial (Homo sapiens) (UniProt P78540).
T3 sequence (whole entry): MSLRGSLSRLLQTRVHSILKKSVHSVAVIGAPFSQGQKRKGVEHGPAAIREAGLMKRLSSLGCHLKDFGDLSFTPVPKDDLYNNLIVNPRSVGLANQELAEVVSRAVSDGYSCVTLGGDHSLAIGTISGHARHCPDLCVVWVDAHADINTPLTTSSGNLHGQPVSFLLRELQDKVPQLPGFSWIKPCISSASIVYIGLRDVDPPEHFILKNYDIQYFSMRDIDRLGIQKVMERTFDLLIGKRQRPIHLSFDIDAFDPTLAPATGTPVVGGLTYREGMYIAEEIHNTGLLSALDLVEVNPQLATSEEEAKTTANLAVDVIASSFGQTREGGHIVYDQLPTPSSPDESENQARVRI
Briefly: in vitro enzyme assay to detect the production of urea directly proportional to the activity of Arginase II. Also: in the data most compounds retested in dose-response had high values. The following applies: 33.3 µM. It is filed as functional.

Test [7] has as its target T4, Proteasome subunit beta (Trypanosoma cruzi) (UniProt O96673).
T4 sequence (whole entry): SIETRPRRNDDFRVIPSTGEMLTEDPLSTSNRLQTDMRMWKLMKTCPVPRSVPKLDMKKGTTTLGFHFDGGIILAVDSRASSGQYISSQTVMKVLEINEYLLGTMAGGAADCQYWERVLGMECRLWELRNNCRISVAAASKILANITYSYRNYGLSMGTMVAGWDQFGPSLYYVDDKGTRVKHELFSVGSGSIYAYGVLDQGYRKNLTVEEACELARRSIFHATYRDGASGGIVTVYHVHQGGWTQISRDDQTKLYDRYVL
In words: Trypanosoma cruzi proteasome chymotrypsin-like activity (TcProtChymo) assay. Also: in the data most compounds retested in dose-response had high values. The following applies: 9.37 µM. It is filed as functional.

The species entered for the next test is Homo sapiens. In words: To identify inhibition of the IFN signalling (Jak-Stat) pathway via expression of an eGFP reporter gene under the control of an IFN-stimulated response element (ISRE) containing MxA promoter. The class given is functional. Particulars: 30 µM. (In general: In a reporter assay the amount or activity of a reporter protein is the signal.)

In test [8] the target is Shiga toxin 2 (Escherichia coli O157:H7) (UniProt P09385+P09386). Briefly: E. coli 0.157:H7 Shiga Toxin SOP - stx2 screening assay. The class given is functional. Particulars: 30 µM.
Test [9] deals with T5, Tyrosyl-tRNA synthetase, putative (Trypanosoma cruzi (strain CL Brener)) (UniProt Q4DSP6).
T5 sequence (whole entry): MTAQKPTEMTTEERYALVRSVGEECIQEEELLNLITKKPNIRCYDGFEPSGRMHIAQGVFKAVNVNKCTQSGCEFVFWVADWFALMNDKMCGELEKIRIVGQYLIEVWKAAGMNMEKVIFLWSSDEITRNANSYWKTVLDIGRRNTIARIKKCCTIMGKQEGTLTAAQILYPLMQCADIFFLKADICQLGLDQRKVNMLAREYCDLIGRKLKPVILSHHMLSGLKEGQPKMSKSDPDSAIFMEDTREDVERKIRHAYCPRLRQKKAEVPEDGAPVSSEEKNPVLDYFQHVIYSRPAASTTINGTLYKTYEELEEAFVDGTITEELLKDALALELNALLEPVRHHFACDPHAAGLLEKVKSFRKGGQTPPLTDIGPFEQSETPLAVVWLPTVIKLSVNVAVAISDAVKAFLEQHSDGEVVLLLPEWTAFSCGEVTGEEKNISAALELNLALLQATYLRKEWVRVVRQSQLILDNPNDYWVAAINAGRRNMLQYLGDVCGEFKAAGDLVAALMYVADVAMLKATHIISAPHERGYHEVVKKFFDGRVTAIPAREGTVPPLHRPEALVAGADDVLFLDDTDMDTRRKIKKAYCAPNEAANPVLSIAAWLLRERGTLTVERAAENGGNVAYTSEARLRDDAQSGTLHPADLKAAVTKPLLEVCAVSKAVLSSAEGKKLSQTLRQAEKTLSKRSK
In words: Trypanosoma cruzi tyrosyl tRNA synthetase (TcYRS) _High Tyrosine SOP. Also: in the data most compounds retested in dose-response had high values. It is filed as functional. The following applies: 30 µM.

The target in test [10] is T5, Tyrosyl-tRNA synthetase, putative (Trypanosoma cruzi (strain CL Brener)). Briefly: Trypanosoma cruzi tyrosyl tRNA synthetase (TcYRS) SOP. It is filed as functional. The following applies: 30 µM.
For test [11], the target named is Chromo domain-containing protein 1 (Saccharomyces cerevisiae (strain ATCC 204508 / S288c) (Baker's yeast)) (UniProt P32657). Briefly: ScCHD-1 Enzyme Inhibition Assay. Also: in the data most compounds retested in dose-response had high values. The class given is functional. The following applies: 30 µM.

Structures are written as SMILES. For some assays here: Measured potencies and affinities stand elsewhere.

Sequence of Sialic acid-binding Ig-like lectin 9 (Homo sapiens) (Q9Y336 whole entry): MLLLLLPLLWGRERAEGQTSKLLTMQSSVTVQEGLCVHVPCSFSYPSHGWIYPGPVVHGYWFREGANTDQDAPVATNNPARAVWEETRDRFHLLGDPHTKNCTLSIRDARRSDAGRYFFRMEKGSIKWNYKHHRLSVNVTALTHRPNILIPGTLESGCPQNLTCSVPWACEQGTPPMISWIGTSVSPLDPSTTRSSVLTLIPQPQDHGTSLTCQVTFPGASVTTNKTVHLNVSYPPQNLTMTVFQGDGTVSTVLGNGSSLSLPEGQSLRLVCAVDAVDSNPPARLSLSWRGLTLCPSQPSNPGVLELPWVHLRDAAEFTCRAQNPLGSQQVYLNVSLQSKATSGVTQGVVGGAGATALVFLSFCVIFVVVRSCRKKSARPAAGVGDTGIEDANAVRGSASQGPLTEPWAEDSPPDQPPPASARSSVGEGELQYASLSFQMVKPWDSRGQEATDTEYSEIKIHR
Sequence of Protein translocase subunit SecA (Escherichia coli (strain K12)) (P10408 whole entry): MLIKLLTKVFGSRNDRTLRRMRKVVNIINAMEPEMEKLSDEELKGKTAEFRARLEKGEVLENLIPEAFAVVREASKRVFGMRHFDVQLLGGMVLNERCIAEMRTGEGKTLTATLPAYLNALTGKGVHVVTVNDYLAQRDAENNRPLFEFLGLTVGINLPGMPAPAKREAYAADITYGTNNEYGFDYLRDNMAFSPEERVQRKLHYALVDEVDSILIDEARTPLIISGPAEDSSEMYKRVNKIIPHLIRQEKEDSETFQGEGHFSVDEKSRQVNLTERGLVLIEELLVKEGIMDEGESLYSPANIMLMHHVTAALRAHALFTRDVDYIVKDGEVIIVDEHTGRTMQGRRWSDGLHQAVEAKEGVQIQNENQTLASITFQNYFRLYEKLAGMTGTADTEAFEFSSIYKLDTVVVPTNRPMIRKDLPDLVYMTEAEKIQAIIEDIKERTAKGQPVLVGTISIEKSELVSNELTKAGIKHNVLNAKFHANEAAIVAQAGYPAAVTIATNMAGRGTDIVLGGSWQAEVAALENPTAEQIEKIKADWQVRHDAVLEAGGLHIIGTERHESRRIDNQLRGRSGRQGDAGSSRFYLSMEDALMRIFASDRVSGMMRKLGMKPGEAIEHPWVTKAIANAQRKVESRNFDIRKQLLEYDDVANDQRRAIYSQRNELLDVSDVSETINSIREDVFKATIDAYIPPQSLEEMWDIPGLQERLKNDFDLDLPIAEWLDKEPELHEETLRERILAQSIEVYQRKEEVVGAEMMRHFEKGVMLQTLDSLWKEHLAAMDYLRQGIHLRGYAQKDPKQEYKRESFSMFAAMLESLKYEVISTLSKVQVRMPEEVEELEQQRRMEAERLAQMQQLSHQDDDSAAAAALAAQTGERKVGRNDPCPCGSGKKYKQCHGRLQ
Sequence of Chromo domain-containing protein 1 (Saccharomyces cerevisiae (strain ATCC 204508 / S288c) (Baker's yeast)) (P32657 whole entry, the tested form may be a part): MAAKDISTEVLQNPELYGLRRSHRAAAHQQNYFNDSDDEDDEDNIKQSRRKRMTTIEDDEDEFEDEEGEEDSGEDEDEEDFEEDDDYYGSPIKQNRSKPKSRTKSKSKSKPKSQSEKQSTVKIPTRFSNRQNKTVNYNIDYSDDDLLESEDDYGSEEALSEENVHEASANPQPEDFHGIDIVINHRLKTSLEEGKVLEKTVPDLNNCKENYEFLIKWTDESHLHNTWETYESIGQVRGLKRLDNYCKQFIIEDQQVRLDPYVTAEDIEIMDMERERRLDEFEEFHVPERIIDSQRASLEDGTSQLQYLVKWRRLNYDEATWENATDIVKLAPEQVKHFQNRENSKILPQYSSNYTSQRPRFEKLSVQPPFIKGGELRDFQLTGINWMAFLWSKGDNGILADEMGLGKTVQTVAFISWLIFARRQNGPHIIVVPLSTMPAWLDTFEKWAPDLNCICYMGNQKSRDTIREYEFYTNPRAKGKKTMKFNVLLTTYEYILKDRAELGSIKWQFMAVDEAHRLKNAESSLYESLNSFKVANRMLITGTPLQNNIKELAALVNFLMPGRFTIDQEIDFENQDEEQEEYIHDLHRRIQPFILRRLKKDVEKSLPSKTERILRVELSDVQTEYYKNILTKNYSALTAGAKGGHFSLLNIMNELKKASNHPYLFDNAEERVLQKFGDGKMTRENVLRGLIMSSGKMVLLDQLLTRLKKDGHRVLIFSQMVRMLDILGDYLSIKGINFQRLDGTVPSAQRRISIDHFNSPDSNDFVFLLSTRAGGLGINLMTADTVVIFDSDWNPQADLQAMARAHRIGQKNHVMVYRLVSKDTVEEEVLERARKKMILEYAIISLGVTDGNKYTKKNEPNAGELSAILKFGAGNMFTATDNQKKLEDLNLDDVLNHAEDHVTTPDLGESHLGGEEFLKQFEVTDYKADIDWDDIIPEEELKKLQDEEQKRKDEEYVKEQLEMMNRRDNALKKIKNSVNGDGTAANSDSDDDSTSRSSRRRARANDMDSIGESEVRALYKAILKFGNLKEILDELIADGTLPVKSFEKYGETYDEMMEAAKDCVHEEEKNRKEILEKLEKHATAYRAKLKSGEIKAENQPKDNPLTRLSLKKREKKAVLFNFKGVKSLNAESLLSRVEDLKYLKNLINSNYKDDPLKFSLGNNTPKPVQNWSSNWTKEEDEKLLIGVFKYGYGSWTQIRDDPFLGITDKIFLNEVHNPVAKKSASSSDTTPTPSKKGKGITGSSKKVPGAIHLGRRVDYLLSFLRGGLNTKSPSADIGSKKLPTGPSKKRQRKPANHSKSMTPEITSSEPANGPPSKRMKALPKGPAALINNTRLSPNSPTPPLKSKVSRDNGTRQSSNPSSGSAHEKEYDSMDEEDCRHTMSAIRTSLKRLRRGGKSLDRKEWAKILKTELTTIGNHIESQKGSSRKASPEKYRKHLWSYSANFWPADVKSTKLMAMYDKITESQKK

Turning to `c1ccc(OC[C@@H]2CCC[C@@]23CNCCO3)nc1`, the Percent Effect in test [1] was -2.73%; in [2], 5.41%; in [3], 9.49%; in [4] it was 130%; in [5] it was -8.96%; in the test on Trypanosoma cruzi it was -4.79%. The Percent Effect was -7.33% in test [6]; 17.9% in [7]; 24.8% in the test listed under Homo sapiens; -5.1% in test [8]; 1.08% in test [9]; 2.56% in test [10]. Moreover, the Percent Effect in test [11] was -0.951%.

In the case of `Cc1csc(CN2CCC[C@]3(C[C@H](Oc4ccccn4)CO3)C2)n1`, the Percent Effect was 0.108% in test [1]; 16.4% in [2]; 2.42% in test [3]; -0.448% in [4]; 1.76% in test [5]; 3.57% with Trypanosoma cruzi. Besides, the Percent Effect in test [6] was 2.4%; in test [7], 3.85%; in the test listed under Homo sapiens, 21.9%; in test [8], -19.3%; in [9], 3.12%; in test [10] it was 21%. In addition, the Percent Effect in test [11] is -4.03%.

On to `CC1=N[C@@]2(CC[C@@H]3CNC[C@@H]32)C(=O)N1CC(C)C`, for which the Percent Effect is 0.0241% in test [1]; 13.5% in test [2]; 7.41% in test [3]; -8.73% in [4]; -11.6% in [5]; -6.35% in the test with Trypanosoma cruzi. Besides, the Percent Effect in test [6] was 7.96%; in [7], 11.2%; in the test listed under Homo sapiens, 30.2%; in test [8] it was -6.54%; in [9], -1.08%; in [10], 0%. In test [11], the Percent Effect was -5.25%.

Turning to `Cc1cc(CN2C[C@@H]3CCCO[C@@H]3[C@H](Nc3ccccn3)C2)no1`, the Percent Effect is -6.36% in test [1]; 8.11% in test [2]; 1.17% in [3]; 2.41% in [4]; 16.5% in test [5]; 1.47% in the test on Trypanosoma cruzi. For the same compound, the Percent Effect in test [6] was found to be 4.22%; in test [7], 7.3%; in the test listed under Homo sapiens, 2.28%; in [8] it was 10.7%; in [9], 5.38%; in test [10], 16.1%. In addition, the Percent Effect in [11] is -5.82%.

For the compound `O=C(c1cccnc1)N1C[C@@H]2CC[C@H](C1)N(Cc1ncc[nH]1)C2`, the Percent Effect in test [1] is -1.65%; in [2], 16.4%; in test [3], 2.47%; in test [4] it was 9.09%; in test [5], 6.45%; with Trypanosoma cruzi, 5.88%. Moreover, the Percent Effect is 5.91% in test [6]; 11.4% in [7]; 7.79% in the test listed under Homo sapiens; -0.806% in test [8]; 7.53% in test [9]; 15% in [10]. Also, in [11], the Percent Effect is -3.77%.
